Assay outcomes: PubChem BioAssay, several laboratories
A selection: hits, their analogues and other compounds. The true share with any hit is near 3.1%.
LGR2 antag = blocks bursicon-induced cAMP signaling via Drosophila LGR2; inhibition, % at 9.99 µM; hit rate 0.35% among 380,000; HEK293 LGR2, CRE-luciferase, bursicon-stimulated, 4 h;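 active means drop in luminescence signal, shown as inhibition above about 50% in the replicate tests, limit read from the data, passing the limit was not always enough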;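 further: agonist challenge used bursicon conditioned medium at about half maximal strength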
PAX8 reporter = inhibitors of PAX8 transcriptional activity in RMG-I cells; RMG-I TPO-luciferase reporter, SteadyGlo, 24 h; inhibition, % at 12.6 µM; hit rate 1.2% among 360,000;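 active means mean replicate inhibition at least 60% with every replicate also reaching 60%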;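 further: luciferase light reporting Pax8 driven TPO promoter activity; plate controls were median of neutral control wells for no effect and mitoxantrone controls for full effect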
EWS-Fli inh = blocks EWS/Fli oncoprotein-driven transcription | inhibition, % at 12.6 µM | hit rate 0.67% among 350,000 | A673 NR0B1-luciferase reporter, viability-normalised;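 active means mean inhibition of at least 50% after viability correction, with every replicate also passing that limit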;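 further: firefly luciferase signal divided by Alamar Blue viability fluorescence both relative to DMSO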
TROY NFkB inh = inhibitors of TROY-dependent NF-kB signaling. Q293 LMP1-TROYcd NF-kB luciferase reporter, 4 h. AID 1347056. inhibition, % at 10 µM. hit rate 0.98% among 360,000;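 active means compounds whose plate-normalised and pattern-corrected inhibition of the luciferase reporter signal at the single screening dose is 50% or more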
EBV LMP1 NFkB = inhibitors of Epstein-Barr LMP1-induced NF-kappaB reporter | inhibition, % at 12.5 µM | hit rate 0.69% among 350,000 | LMP1-induced NF-kappaB luciferase reporter cells, luminescence; in the data active means inhibition above about 41%;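 further: 0% = neutral control wells and 100% = reference inhibitor control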
TWEAK-Fn14 inh = blocks TWEAK-Fn14 interaction in a reporter cell assay; TWEAK-stimulated Fn14 reporter cells, luciferase luminescence, 8 h; inhibition, % at 10 µM; hit rate 2% among 360,000; AID 1159606; in the data active means inhibition above about 50%
* hit, by the source's call; . = no result shown.

SMILES | LGR2 antag | PAX8 reporter | EWS-Fli inh | TROY NFkB inh | EBV LMP1 NFkB | TWEAK-Fn14 inh
CCOC(=O)Cc1nnc2c(Nc3ccc(Cl)cc3)nc3nonc3n12 | . | 24 | . | 52* | 11 | 36
Cc1cccc(C(=O)N(Cc2ccco2)c2c(N)n(Cc3ccccc3)c(=O)[nH]c2=O)c1 | -6 | 13 | -2 | -9 | 68* | 5
CC(=O)N1CCN(c2ccc(NC(=O)c3ccco3)cc2Cl)CC1 | -8 | -37 | . | -47 | -39 | -22
Cc1cccc(NC(c2ccc(O)cc2)c2ccc3ccc(C)nc3c2O)n1 (stereo unspecified) | . | . | . | 8 | 9 | 14
CCc1ccc(OCC(=O)Nc2ccc(-c3cc4ccccc4oc3=O)c(OC)c2)cc1 | 14 | -11 | . | 35 | 36 | 73*
Cc1ccc(S(=O)(=O)Nc2ccc3c(c2)C(=O)N([C@H](C)CO)C[C@H](C)[C@@H](CN(C)C(=O)Nc2ccc(C(F)(F)F)cc2)OCCCC[C@H](C)O3)cc1 | 5 | 41 | -3 | . | . | .
CN1C(=O)c2cc(NC(=O)Nc3cccc(Cl)c3)ccc2OC[C@H]2O[C@H](CC(=O)O)CC[C@H]21 | -14 | 8 | -5 | . | . | .
COc1ccccc1CN1[C@@H]2CN(C(=O)C3CCC3)c3ccccc3[C@@H]2[C@@H]1CO | 4 | 16 | 9 | . | . | .
C[C@@H]1CN([C@H](C)CO)C(=O)Cc2cc(NC(=O)Cc3ccccc3)ccc2O[C@H]1CN(C)C(=O)Nc1cccc2ccccc12 | 3 | 28 | 4 | . | . | .
CO[C@H]1CN(C)C(=O)c2ccc(NC(=O)C3CCCC3)cc2OC[C@H](C)N(C)C[C@@H]1C | -8 | . | . | . | . | .
COc1ccc(CN(C)C[C@H]2OCCCC[C@@H](C)Oc3ccc(NC(=O)Nc4ccc(C(F)(F)F)cc4)cc3C(=O)N([C@H](C)CO)C[C@H]2C)cc1 | . | 41 | 56* | . | . | .
O=C(CNc1cccc2ccccc12)N/N=C/c1ccc(C(=O)O)cc1 | -6 | -7 | -1 | 38 | -9 | 37
Cc1ccc2c(c1)sc(=NC(=O)c1cccs1)n2C | 96* | 39 | 78* | 59* | 33 | 89*
COc1ccc(S(=O)(=O)N(C)C[C@@H]2Oc3ccc(NC(=O)Nc4cccc5ccccc45)cc3CC(=O)N([C@@H](C)CO)C[C@@H]2C)cc1 | -8 | . | 5 | . | . | .
O=C(C[C@@H]1CC[C@H]2[C@@H](COC[C@H](O)CN2C(=O)Nc2cc(Cl)cc(Cl)c2)O1)N1CCCCC1 | 5 | 9 | 4 | . | . | .
Cc1c(NC(=S)Nc2cccc(Cl)c2)c(=O)n(-c2ccccc2)n1C | -8 | -18 | 5 | 2 | 8 | -3
CCNS(=O)(=O)c1ccc(NC(=O)Cn2nc(C(F)(F)F)cc2C)cc1 | . | . | . | . | 7 | 87*
COC(=O)[C@@]1(Sc2ccc(C)cc2)CC(=O)N(c2ccccc2)[C@@H]1c1ccccc1 | 30 | 65* | -1 | 15 | . | 32
COC(=O)c1sc(NC(=O)c2cc(-c3ccccc3)nc3ccccc23)c(C#N)c1C | . | . | . | 52* | 19 | 35
Cc1[nH]c2ccccc2c1CCCO | 3 | 14 | 1 | . | . | .
Cc1ccc(NC(=O)c2c3c(nc4ccccc24)CCC3)cc1S(=O)(=O)N(C)C | -8 | 16 | 10 | 48 | 7 | 71*
O=C(/C=C/Nc1ccc(S(=O)(=O)Nc2ncccn2)cc1)c1ccc(Cl)c(Cl)c1 | -22 | -7 | 4 | -10 | -1 | 4
C[C@H]1CN([C@@H](C)CO)C(=O)Cc2cc(NC(=O)Nc3ccc(C(F)(F)F)cc3)ccc2O[C@@H]1CN(C)S(=O)(=O)c1ccccc1 | 10 | 15 | -10 | . | . | .
Cc1cc(C)n(/N=C/c2cc([N+](=O)[O-])ccc2O)c(=O)c1 | 9 | 5 | 4 | 60* | -1 | -25
COc1ccc(CNc2nc3c(c(=O)n(Cc4ccc(F)cc4)c(=O)n3C)n2C)cc1 | 15 | 71* | . | 37 | 26 | 22
Cn1c(=O)c(Nc2ccc(O)cc2)c2c3c(cccc31)C(=O)c1ccccc1-2 | 4 | 83* | -12 | -47 | 10 | 48
C[C@@H]1CN([C@@H](C)CO)C(=O)c2cc(NC(=O)Nc3ccc(F)cc3)ccc2O[C@@H](C)CCCCO[C@@H]1CN(C)Cc1ccc(C(F)(F)F)cc1 | 22 | 80* | 9 | . | . | .
O=C(NC12CC3CC(CC(C3)C1)C2)c1ccc([N+](=O)[O-])o1 | 7 | 98* | 17 | -5 | -2 | 21
C[C@@H]1CN([C@@H](C)CO)C(=O)Cc2cc(NS(=O)(=O)c3ccc(Cl)cc3)ccc2O[C@@H]1CN(C)C(=O)Nc1cccc2ccccc12 | 13 | . | 5 | . | . | .
